Data published in PubChem BioAssay (EPA / NIEHS).
Activity calls are given as the source filed them. Rule for the calls: active = hit-call score of the fitted dose curve at least 0.9, where 1 is the maximum; inactive = score below 0.9.

Key:
[1] = read-out: Transforming growth factor beta 1 (TGFb1), TGFB1 (gene 7040); assay: BSK_KF3CT_TGFb1: BioMAP Diversity Plus: KF3CT Assay for Transforming growth factor beta 1 (TGFb1) Biomarker Activity (AID 2283072); conditions: primary human keratinocytes with fibroblasts; actives raise or lower the signal
In short: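 Human keratinocyte/foreskin fibroblast co-culture; TGF-b1 measured by ELISA 24 h after dosing, fitted bidirectionally versus DMSO. Cytotoxicity checked in parallel cultures by total protein (SRB staining, 560 nm).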

[2] = read-out: C-C motif chemokine 2 (Homo sapiens) (UniProt P13500); assay: BSK_KF3CT_MCP1: BioMAP Diversity Plus: KF3CT Assay for Monocyte Chemoattractant Protein 1 (MCP1/CCL2) Biomarker Activity (AID 2283073); conditions: primary human keratinocytes with fibroblasts; actives raise or lower the signal
In short: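 ELISA read-out of MCP-1, 24 h post-dose, in primary human skin keratinocytes co-cultured with fibroblasts. Parallel SRB staining monitors cytotoxicity; changes fitted both directions relative to DMSO.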

[3] = read-out: Matrix Metallopeptidase 9 (MMP9), MMP9 (gene 4318); assay: BSK_KF3CT_MMP9: BioMAP Diversity Plus: KF3CT Assay for Matrix Metallopeptidase 9 (MMP9) Biomarker Activity (AID 2283074); conditions: primary human keratinocytes with fibroblasts; actives raise or lower the signal;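 for AC50: MMP9 protein level quantified by ELISA in the co-culture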
In short: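 Human keratinocyte and foreskin fibroblast co-culture exposed to chemicals for 24 h; MMP9 biomarker measured by ELISA, bidirectional fitting relative to DMSO; cytotoxicity tracked by SRB total protein staining in parallel cultures.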

[4] = read-out: urokinase plasminogen activator (uPA), PLAU (gene 5328); assay: BSK_KF3CT_uPA: BioMAP Diversity Plus: KF3CT Assay for urokinase plasminogen activator (uPA) Biomarker Activity (AID 2283075); conditions: primary human keratinocytes with fibroblasts; actives raise or lower the signal
In short: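 Primary human keratinocyte/foreskin fibroblast co-culture exposed to chemical; uPA measured by ELISA at 24 h. Bidirectional fit versus DMSO, with parallel SRB total-protein staining for cytotoxicity.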

CD40, CD40 (gene 958) [5] = assay: BSK_LPS_CD40: BioMAP Diversity Plus: LPS Assay for CD40 Biomarker Activity (AID 2283076); conditions: primary human HUVEC with PBMC; actives raise or lower the signal
In short: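 In the LPS system of human endothelial cells with peripheral blood mononuclear cells, CD40 levels were read by ELISA 24 h post-treatment. Signal changes in either direction were fitted against the DMSO baseline, with parallel SRB protein staining.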

[6] = read-out: E-selectin (Homo sapiens) (UniProt P16581); assay: BSK_LPS_Eselectin: BioMAP Diversity Plus: LPS Assay for Eselectin Biomarker Activity (AID 2283077); conditions: primary human HUVEC with PBMC; actives raise or lower the signal
In short: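 E-selectin ELISA on LPS-stimulated endothelial cell/PBMC co-cultures, read 24 h post-treatment; gains and losses fitted against DMSO. Parallel SRB staining (0.1% SRB after 10% TCA fixation, 560 nm) flags overt cytotoxicity.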

[7] = read-out: Interleukin-8 (IL8), CXCL8 (gene 3576); assay: BSK_LPS_IL8: BioMAP Diversity Plus: LPS Assay for Interleukin-8 (IL8) Biomarker Activity (AID 2283078); conditions: primary human HUVEC with PBMC; actives raise or lower the signal
In short: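 ELISA read-out of IL-8 after 24 h chemical treatment of LPS-activated endothelial/PBMC human primary co-cultures. Changes either up or down relative to DMSO; overt cytotoxicity checked by sulforhodamine B staining in parallel wells.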

[8] = read-out: Monocyte Chemoattractant Protein-1 (MCP1), CCL2 (gene 6347); assay: BSK_LPS_MCP1: BioMAP Diversity Plus: LPS Assay for Monocyte Chemoattractant Protein-1 (MCP1) Biomarker Activity (AID 2283081); conditions: primary human HUVEC with PBMC; actives raise or lower the signal;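 for AC50: secreted MCP-1 protein quantified by ELISA in culture supernatant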
In short: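 Secreted MCP-1 read by ELISA at 24 h post-dosing in an LPS-activated co-culture of endothelial cells with peripheral blood mononuclear cells. Fits run in both directions, DMSO as baseline; parallel SRB staining tracks overt cytotoxicity.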

[9] = BSK_LPS_PGE2: BioMAP Diversity Plus: LPS Assay for Prostaglandin E2 (PGE2) Biomarker Activity (AID 2283082); conditions: primary human HUVEC with PBMC; actives raise or lower the signal;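 for AC50: secreted prostaglandin E2 measured by ELISA in LPS-stimulated co-culture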
In short: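 HUVEC plus human PBMC co-culture stimulated with LPS; secreted PGE2 quantified by ELISA 24 h after chemical dosing. Activity fitted bidirectionally against DMSO baseline; parallel SRB staining (0.1% SRB after 10% TCA fixation, 560 nm) flags overt cytotoxicity.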

[10] = read-out: Macrophage colony-stimulating factor (MCSF), CSF1 (gene 1435); assay: BSK_LPS_MCSF: BioMAP Diversity Plus: LPS Assay for Macrophage colony-stimulating factor (MCSF) Biomarker Activity (AID 2283083); conditions: primary human HUVEC with PBMC; actives raise or lower the signal
In short: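 Bidirectional fitting against DMSO was applied to M-CSF levels read by ELISA at 24 h post-dose. The system pairs human umbilical vein endothelium with peripheral blood mononuclear cells; parallel SRB staining tracked cytotoxicity.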

[11] = read-out: Tissue Factor, F3 (gene 2152); assay: BSK_LPS_TissueFactor: BioMAP Diversity Plus: LPS Assay for Tissue Factor Biomarker Activity (AID 2283084); conditions: primary human HUVEC with PBMC; actives raise or lower the signal
In short: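 Compound was added to an endothelial cell/PBMC co-culture, and after 24 h tissue factor (CD142) was read by ELISA. Gain or loss of signal was fitted against a DMSO baseline, and parallel SRB staining (560 nm) tracked overt cytotoxicity.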

[12] = read-out: Tumor necrosis factor (Homo sapiens) (UniProt P01375); assay: BSK_LPS_TNFa: BioMAP Diversity Plus: LPS Assay for Tumour Necrosis Factor alpha (TNFa) Biomarker Activity (AID 2283085); conditions: primary human HUVEC with PBMC; actives raise or lower the signal
In short: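 Human umbilical vein endothelial cells co-cultured with PBMC and stimulated with LPS. TNFa was measured by ELISA 24 h after chemical dosing, fitted bidirectionally relative to DMSO.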

[13] = read-out: Vascular cell adhesion molecule 1 (VCAM1), VCAM1 (gene 7412); assay: BSK_LPS_VCAM1: BioMAP Diversity Plus: LPS Assay for Vascular cell adhesion molecule 1 (VCAM1) Biomarker Activity (AID 2283086); conditions: primary human HUVEC with PBMC; actives raise or lower the signal
In short: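 Human umbilical vein endothelial cells co-cultured with PBMC and stimulated with LPS; VCAM-1 measured by ELISA 24 h after dosing. Bidirectional curve fitting against DMSO baseline; cytotoxicity tracked in parallel by SRB total-protein staining.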

CD38, CD38 (gene 952) = assay: BSK_SAg_CD38: BioMAP Diversity Plus: SAg Assay for CD38 Biomarker Activity (AID 2283087); conditions: primary human HUVEC with PBMC; actives raise or lower the signal
In short: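 Human HUVEC plus PBMC co-culture stimulated with superantigen; CD38 measured by ELISA 24 h after chemical dosing. Fluorescence read-out, bidirectional fit against DMSO; cytotoxicity tracked in parallel by SRB and Alamar Blue.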

CD40, CD40 (gene 958) [14] = assay: BSK_SAg_CD40: BioMAP Diversity Plus: SAg Assay for CD40 Biomarker Activity (AID 2283088); conditions: primary human HUVEC with PBMC; actives raise or lower the signal
In short: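 CD40 is measured by fluorescence ELISA in an endothelial/PBMC primary human co-culture at 24 h post-dose. Fitting is bidirectional, DMSO baseline. Parallel SRB staining (560 nm) flags cytotoxicity.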

CD69, CD69 (gene 969) = assay: BSK_SAg_CD69: BioMAP Diversity Plus: SAg Assay for CD69 Biomarker Activity (AID 2283089); conditions: primary human HUVEC with PBMC; actives raise or lower the signal;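 for AC50: cell surface CD69 protein quantified by ELISA with fluorescence detection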
In short: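 Values derive from bidirectional fitting relative to DMSO vehicle. Cells: umbilical vein endothelium plus peripheral blood mononuclear cells, treated 24 h before fluorescent ELISA for CD69.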

[15] = read-out: Monocyte Chemoattractant Protein-1 (MCP1), CCL2 (gene 6347); assay: BSK_SAg_MCP1: BioMAP Diversity Plus: SAg Assay for Monocyte Chemoattractant Protein-1 (MCP1) Biomarker Activity (AID 2283090); conditions: primary human HUVEC with PBMC; actives raise or lower the signal
In short: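 MCP-1 levels in the endothelial–PBMC SAg co-culture were quantified by ELISA at 24 h post-dosing; both increases and decreases versus DMSO scored. Cytotoxicity monitored by SRB total protein in parallel cultures.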

[16] = read-out: E-selectin (Homo sapiens) (UniProt P16581); assay: BSK_SAg_Eselectin: BioMAP Diversity Plus: SAg Assay for Eselectin Biomarker Activity (AID 2283091); conditions: primary human HUVEC with PBMC; actives raise or lower the signal
In short: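 Cell-surface E-selectin is read by ELISA at 24 h in the SAg co-culture of HUVEC and PBMC. Curves are fitted in both directions relative to DMSO. Parallel SRB total-protein staining tracks overt toxicity.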

[17] = BSK_LPS_SRB: Viability Assessment in the BioMAP Diversity Plus: LPS Assay (AID 2283079); conditions: primary human HUVEC with PBMC;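 note: total protein by sulforhodamine B absorbance as a cytotoxicity measure; measured one day after compound addition; fitted in both directions against DMSO so loss or gain of signal counts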
In short: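 SRB viability endpoint: cells fixed with 10% TCA, stained with 0.1% SRB, read at 560 nm, 24 h post-dose. HUVEC/PBMC co-culture; signal change in either direction scored relative to DMSO.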

[18] = read-out: Interleukin-1 alpha (IL1a), IL1A (gene 3552); assay: BSK_LPS_IL1a: BioMAP Diversity Plus: LPS Assay for Interleukin-1 alpha (IL1a) Biomarker Activity (AID 2283080); conditions: primary human HUVEC with PBMC; actives raise or lower the signal
In short: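 Readout is IL-1a level by ELISA, 24 h post-dose, fitted as gain or loss relative to DMSO. System: LPS-activated human primary co-culture of vascular endothelium and peripheral blood mononuclear cells, with parallel SRB total-protein cytotoxicity.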

Chain of E-selectin (Homo sapiens) (P16581 whole entry, looked up): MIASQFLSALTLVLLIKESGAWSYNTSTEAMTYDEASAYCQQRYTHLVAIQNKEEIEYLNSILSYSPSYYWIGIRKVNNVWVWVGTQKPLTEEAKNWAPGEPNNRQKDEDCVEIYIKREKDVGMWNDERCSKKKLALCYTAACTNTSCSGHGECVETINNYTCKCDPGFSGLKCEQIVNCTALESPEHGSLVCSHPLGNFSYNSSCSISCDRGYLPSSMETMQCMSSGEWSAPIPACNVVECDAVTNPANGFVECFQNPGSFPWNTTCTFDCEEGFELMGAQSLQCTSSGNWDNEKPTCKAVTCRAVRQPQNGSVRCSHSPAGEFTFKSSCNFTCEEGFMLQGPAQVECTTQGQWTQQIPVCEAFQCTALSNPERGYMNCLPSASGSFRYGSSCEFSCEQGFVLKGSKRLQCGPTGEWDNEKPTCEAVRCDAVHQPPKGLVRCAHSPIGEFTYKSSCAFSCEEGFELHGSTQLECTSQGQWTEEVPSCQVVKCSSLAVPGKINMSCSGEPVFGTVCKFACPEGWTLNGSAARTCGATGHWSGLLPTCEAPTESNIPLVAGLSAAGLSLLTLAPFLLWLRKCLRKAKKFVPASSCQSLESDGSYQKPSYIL
Chain of Tumor necrosis factor (Homo sapiens) (P01375 whole entry, looked up): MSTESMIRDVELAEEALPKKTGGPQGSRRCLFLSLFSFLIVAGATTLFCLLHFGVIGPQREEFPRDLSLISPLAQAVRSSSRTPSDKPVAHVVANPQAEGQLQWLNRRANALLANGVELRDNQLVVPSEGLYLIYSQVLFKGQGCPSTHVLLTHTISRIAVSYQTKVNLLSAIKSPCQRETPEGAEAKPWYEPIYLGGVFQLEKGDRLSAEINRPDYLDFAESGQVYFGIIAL

CCOC(=O)[C@H](C)Oc1ccc(Oc2nc3ccc(Cl)cc3o2)cc1
outcome [1]: inactive | outcome [2]: inactive | outcome [3]: inactive | outcome [4]: inactive | outcome (CD40, CD40 (gene 958) [5]): inactive | outcome [6]: inactive | outcome [7]: inactive | outcome [8]: inactive | AC50 [9]: 8.85 µM (active) | outcome [10]: inactive | outcome [11]: inactive | outcome [12]: inactive | outcome [13]: inactive | AC50 (CD38, CD38 (gene 952)): 29.9 µM (active) | outcome (CD40, CD40 (gene 958) [14]): inactive | outcome (CD69, CD69 (gene 969)): inactive | outcome [15]: inactive | outcome [16]: inactive

CCCN(CCC)c1c([N+](=O)[O-])cc(C(F)(F)F)c(N)c1[N+](=O)[O-]
AC50 [1]: 32.1 µM (active) | AC50 [2]: 30.5 µM (active) | AC50 [3]: 33.6 µM (active) | AC50 [4]: 37.3 µM (active) | outcome (CD40, CD40 (gene 958) [5]): inactive | outcome [6]: inactive | outcome [7]: inactive | outcome [8]: inactive | outcome [9]: inactive | AC50 [10]: 20 µM (active) | outcome [11]: inactive | AC50 [12]: 30.2 µM (active) | AC50 [13]: 30.7 µM (active) | outcome (CD38, CD38 (gene 952)): inactive | AC50 (CD40, CD40 (gene 958) [14]): 28.9 µM (active) | outcome (CD69, CD69 (gene 969)): inactive | AC50 [15]: 31 µM (active) | AC50 [16]: 29.3 µM (active)

Oc1ccc(C(c2ccc(O)cc2)C(Cl)(Cl)Cl)cc1
outcome [1]: inactive | AC50 [2]: 20 µM (active) | AC50 [3]: 24.6 µM (active) | AC50 [4]: 31.8 µM (active) | AC50 (CD40, CD40 (gene 958) [5]): 24.9 µM (active) | AC50 [7]: 14.9 µM (active) | AC50 [17]: 17 µM (active) | AC50 [18]: 24.8 µM (active) | AC50 [8]: 33.9 µM (active) | AC50 [9]: 29.3 µM (active) | AC50 [10]: 20 µM (active) | AC50 [11]: 37 µM (active) | AC50 [12]: 4.66 µM (active) | AC50 [13]: 17.9 µM (active) | AC50 (CD38, CD38 (gene 952)): 27.4 µM (active) | AC50 (CD40, CD40 (gene 958) [14]): 24.4 µM (active) | AC50 (CD69, CD69 (gene 969)): 20 µM (active) | AC50 [16]: 10.6 µM (active)

CC(=O)[C@H]1CC[C@H]2[C@@H]3CCC4=CC(=O)CC[C@]4(C)[C@H]3CC[C@]12C
outcome [2]: inactive | outcome [3]: inactive | outcome [4]: inactive | AC50 (CD40, CD40 (gene 958) [5]): 20 µM (active) | AC50 [6]: 25.3 µM (active) | AC50 [7]: 20 µM (active) | AC50 [17]: 8 µM (active) | AC50 [8]: 25 µM (active) | outcome [9]: inactive | outcome [10]: inactive | outcome [11]: inactive | outcome [12]: inactive | outcome [13]: inactive | AC50 (CD38, CD38 (gene 952)): 25.7 µM (active) | AC50 (CD40, CD40 (gene 958) [14]): 20 µM (active) | outcome [15]: inactive | AC50 [16]: 1.01 µM (active)

CC(C)CCCCCCc1ccc(O)cc1
AC50 [1]: 5.58 µM (active) | AC50 [2]: 8.65 µM (active) | AC50 [3]: 9.76 µM (active) | AC50 [4]: 9.65 µM (active) | AC50 (CD40, CD40 (gene 958) [5]): 9.28 µM (active) | AC50 [6]: 12.1 µM (active) | AC50 [9]: 6.36 µM (active) | AC50 [10]: 9.04 µM (active) | AC50 [11]: 12.3 µM (active) | AC50 [12]: 7.19 µM (active) | AC50 [13]: 10 µM (active) | AC50 (CD38, CD38 (gene 952)): 8.61 µM (active) | AC50 (CD40, CD40 (gene 958) [14]): 8.59 µM (active) | AC50 (CD69, CD69 (gene 969)): 10.7 µM (active) | AC50 [15]: 6.52 µM (active) | AC50 [16]: 9.34 µM (active)
